FLuc counter: counter-screen for miR-21 project: firefly luciferase inhibitors or activators; Potency, µM (series often up to 57.5 µM), without a hit: at the highest dose activity change, negative = inhibition, hits mostly inhibitors; purified FLuc, Km substrates, luminescence inhibition; AID 588342; P08659; hit rate 6.9% among 360,000;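 further: plate controls were vehicle for no effect and reference inhibitor for full effect; nearly all actives have a fitted effect of over 55% in size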
Target sequence (P08659 whole entry, looked up): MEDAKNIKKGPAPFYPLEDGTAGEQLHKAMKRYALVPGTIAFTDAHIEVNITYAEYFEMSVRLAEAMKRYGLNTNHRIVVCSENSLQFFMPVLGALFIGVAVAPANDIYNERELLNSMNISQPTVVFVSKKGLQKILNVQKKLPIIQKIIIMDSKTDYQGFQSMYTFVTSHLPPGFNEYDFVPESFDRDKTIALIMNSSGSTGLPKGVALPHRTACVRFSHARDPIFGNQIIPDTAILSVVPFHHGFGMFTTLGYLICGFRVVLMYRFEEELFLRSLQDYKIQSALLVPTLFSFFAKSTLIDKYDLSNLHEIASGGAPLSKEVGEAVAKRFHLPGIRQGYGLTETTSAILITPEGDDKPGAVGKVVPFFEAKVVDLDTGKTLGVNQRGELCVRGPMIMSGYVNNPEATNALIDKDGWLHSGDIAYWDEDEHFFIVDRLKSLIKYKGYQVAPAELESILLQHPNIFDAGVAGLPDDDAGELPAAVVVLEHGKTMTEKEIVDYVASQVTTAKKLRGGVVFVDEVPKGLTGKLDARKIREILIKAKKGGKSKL
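Purified P. pyralis luciferase (10nM final) with 10uM D-luciferin and 10uM ATP (Km levels) in 50mM Tris acetate pH 7.5, 10mM Mg acetate, 0.01% Tween-20, 0.05% BSA; qHTS 6-point titration, ~60 µM downward; luminescence read.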
Rab9 prom act: activators of Rab9 promoter; Huh7 Rab9 promoter-luciferase reporter, luminescence, 24 h; Potency, µM (doses to about 9.22 µM), for inactives: at the top dose activation, negative = inhibition, actives largely listed as activators; hit rate 2.8% among 320,000; AID 485297; further: % of control where 0% means no effect; nearly all actives have a fitted effect of over 60% in size
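Huh7 cells stably carrying a Rab9 promoter-luciferase reporter, 1500 cells per well in OP-MEM I with 10% FBS, treated with compound 24 hours at 37C. Luciferase activity read by luminescence after 10 minutes with Amplite reagent.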
ELG1 genotoxic: inducers of genotoxicity in HEK293T ELG1-luciferase cells; AID 504466; hit rate 1.3% among 330,000; Potency, µM (highest dose often 46 µM), for the others: at the highest dose activity change, positive = activation, usual class: activators; HEK293T ELG1-luciferase reporter, luminescence, 16 h; further: % of control where 0% means no effect; nearly all actives have a fitted effect of over 60% in size
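Reporter readout depends on ELG1 protein level, which increases with genetic stress. After 16 hr compound exposure at 37 °C, luciferase activity was quantified using ONE-Glo.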
SMN2 splice up: increases expression of the SMN2 splice variant; HEK293 SMN2-luciferase splicing reporter, luminescence, 30-36 h; Potency, µM (highest dose often 46.1 µM), for the others: at the top dose activity change, positive = activation, most hits filed as activators; hit rate 2.8% among 210,000; further: % of control where 0% means no effect; nearly all actives have a fitted effect of over 55% in size
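HEK293 cells carry an SMN2 minigene-luciferase reporter in which exon 7 inclusion puts luciferase in frame. Cells were seeded at 2000 cells/well, attached for 10-12 hours, then exposed to compounds for 30-36 hours at 37C before ONE-Glo luminescence.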
NPC1 promoter act: activators of NPC1 promoter. Potency, µM (top dose mostly 9.22 µM), inactives show top-dose activation, hits mostly activators. hit rate 2.4% among 320,000. Huh7 NPC1 promoter luciferase reporter, 24 h. AID 485313; further: % of control where 0% means no effect; nearly all actives have a fitted effect of over 60% in size
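Huh7 cells stably carrying NPC1 promoter–luciferase, plated in Opti-MEM with 10% FBS for 2 h, were exposed to compound in DMSO for 24 h at 37 °C; luciferase reagent was added for 10 min and luminescence read.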
KinaseGlo FLuc: counter-screen: inhibitors of Kinase-Glo firefly luciferase | Kinase-Glo luciferase, ATP luminescence, 8 min | hit rate 0.28% among 200,000 | AID 1379 | Potency, µM (series often up to 38.3 µM), without a hit: top-dose activity change, negative = inhibition, usual class: inhibitors; further: on the % scale 0 is the no-effect control and ±100 the full control effect; nearly all actives have a fitted effect of over 60% in size
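Compound is pinned into ATP-containing buffer (10 uM ATP, imidazole pH 7.2, 7 mM MgCl2). Kinase-Glo luciferase reagent is then added. Light output is recorded following an 8-min room-temperature incubation.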
The depositor's hits bear a star; ? = inconclusive; nt = not tested or not shown; [ ] = remark or other dose. Rows were chosen to be rich in hits. Some 7.4% of all compounds tested hit in one or more screens of this group. The call rests on the fitted dose curve; in most records, active means well fitted curve in the direction sought with a large enough effect; inconclusive means small, poorly fitted or top-dose-only effect, or another doubt; inactive means no such curve, though single readings can be large; an effect the other way counts as inactive or inconclusive. Potency means the concentration at half of the fitted maximal effect.

SMILES | FLuc counter | Rab9 prom act | ELG1 genotoxic | SMN2 splice up | NPC1 promoter act | KinaseGlo FLuc
CC(=O)c1c(C)[nH]c(C(=O)Nc2ccc(Cl)c(S(=O)(=O)N(C)C)c2)c1C | 17µM* | 3.2µM* | 18µM* | 11µM* | 3.5µM* | -1%
O=C(COc1ccc(Cl)cc1)Nc1ccc(Cl)cn1 | 12µM* | ? | ? | nt | ? | nt
Brc1ccc(NCc2cccc3ccccc23)nc1 | ? | 6% | -4% | -36% | -17% | -3%
O=C(Nc1ccc(Nc2ccc3c(c2)C(=O)c2ccccc2C3=O)c2c1C(=O)c1ccccc1C2=O)c1ccccc1 | nt | nt | nt | -11%[9.22 µM] | nt | -8%[7.66 µM]
CC(=O)Nc1ccc2nc(-c3ccc(Br)o3)[nH]c2c1 | 3.8µM* | 3.5µM* | ? | ? | ? | -22%
CN(C)CCNc1nc2sc3c(c2c(=O)n1CCc1ccccc1)CCCCC3 | -9% | -8% | 0% | nt | -3% | nt
COc1ccc(O)c(C(=O)CC(=O)c2ccccc2)c1 | 17µM* | 0.71µM* | ? | 1.8µM* | 0.71µM* | 0%
Cc1c(NC(=O)Cc2ccc(Cl)cc2)cccc1-c1nc2cccnc2s1 | -7% | nt | nt | nt | nt | nt
CCN(CC)CCn1c2ccccc2c2nc3ccc([N+](=O)[O-])cc3cc21 | ? | -1% | 23µM* | nt | -6% | nt
CCCCN(CC)CCNC(=O)CCn1cnc2onc(-c3ccc(F)cc3)c2c1=O | -6% | nt | nt | nt | nt | nt
COCCNC(=O)C(=O)N/N=C/c1cccs1 | 2% | 2% | -7% | -2% | -3% | 0%
COc1ccc(-c2nc(-c3ccncc3)no2)cc1OC | 9.5µM* | 26% | 16µM* | ? | ? | -15%
NS(=O)(=O)O | nt | nt | nt | 18% | nt | nt
CCOC(=O)c1ccc(NC(=O)c2oc3ccc4c(c3c2C)C(=O)CC(C)(CC)O4)cc1 (configuration not stated) | -16% | nt | nt | 5% | nt | nt
O=C(O)c1ccc(N/N=C2/CCSc3ccc(F)cc32)cc1 | ? | 10% | ? | nt | -7% | nt
O=C(CSc1ncn[nH]1)c1ccc2c(c1)OCCO2 | ? | -1%[1.84 µM] | ? | 3% | 12% | -2%
O=C(CSc1nc(=O)[nH]c2c1CCCC2)Nc1ccc(Cl)c(Cl)c1 | -17% | nt | nt | nt | nt | nt
CNc1ccc(-c2nc(-c3ccncc3)no2)cc1[N+](=O)[O-] | -3% | nt | nt | nt | nt | nt
COc1ccc(-c2cn3nc(N4CCC(C(=O)NCc5ccc(F)cc5)CC4)sc3n2)cc1 | -1% | nt | nt | nt | nt | nt
COCCSc1nnc(NC(=O)c2ccc([N+](=O)[O-])cc2)s1 | ? | 10% | 22% | 22% | 1% | 3%
CC(C)(C)C1CCc2c(sc3c2C(=O)NC(c2ccco2)N3)C1 (configuration not stated) | 3µM* | 2.5µM* | 13% | 13µM* | ? | 1%
COc1ccc(NC(=O)Cc2c(C(=O)O)[nH]c3ccccc23)cc1OC | -5% | nt | nt | 10% | nt | nt
O=C(CNC(=O)c1cccs1)c1ccc(F)cc1 | 4.8µM* | 0.56µM* | ? | 6.3µM* | 0.5µM* | -3%
O=C(O)c1ccc(NC(=O)c2cc3ccccc3o2)cc1 | 2.1µM* | ? | ? | 6.3µM* | ? | nt
O=C1/C(=C/c2ccc(O)c(O)c2)Oc2cc(O)ccc21 | 15µM* | 20% | 15µM* | nt | ? | nt
SMILES | FLuc counter | Rab9 prom act | ELG1 genotoxic | SMN2 splice up | NPC1 promoter act | KinaseGlo FLuc
Cc1ccc(NC(=O)c2nc(S(=O)(=O)Cc3ccc(F)cc3)ncc2Cl)cc1C | -1% | nt | nt | nt | nt | nt
CCCC1CCC(c2ccc(OCC)cc2)=CC1=O (configuration not stated) | 6.7µM* | 3.5µM* | ? | nt | 2µM* | nt
COc1ccc2[nH]c(-c3ccccc3)cc2c1 | 6µM* | 0.89µM* | ? | nt | 1.6µM* | nt
CS(=O)(=O)N1CCc2cc(C(=O)NCCc3ccccc3)ccc21 | ? | nt | nt | 13µM* | nt | nt
CC1=NN(C(N)=S)C(=O)C1N=Nc1ccccc1O (configuration not stated) | -5% | 8% | 0% | nt | 26% | nt
COc1ccccc1NC(=S)NNC(=O)c1ccccc1Br | ? | ? | 10% | 5µM* | 22% | 1%
Cc1noc(/C=C/Nc2ccc(F)cc2F)c1[N+](=O)[O-] | 2.1µM* | 1.4µM* | 16µM* | 4µM* | ? | ?
O=C(/C=C/c1ccco1)Nc1ccc(Cl)c(S(=O)(=O)N2CCOCC2)c1 | 19µM* | -8% | -11% | nt | 5% | nt
CC(=O)c1cccc(Nc2ncnc3c2cnn3-c2cccc(Cl)c2)c1 | -15% | nt | nt | nt | nt | nt
COc1cccc(NC(=O)Nc2ccc3snnc3c2)c1 | 17µM* | nt | nt | 19% | nt | nt
COc1ccccc1CNc1nc2c(S(=O)(=O)c3ccc(C)c(C)c3)nnn2c2ccc(Cl)cc12 | -2% | nt | nt | -10% | nt | nt
O=c1c2c3c(sc2nc(NCCOCCO)n1Cc1ccco1)CCCCC3 | 17µM* | -5% | -1% | nt | ? | nt
C=Cc1ccc(Cn2c(=O)n(-c3cccc(C)c3)c(=O)c3c2c2cc(C)ccc2n3C)cc1 | -3% | nt | nt | nt | nt | nt
Cc1cc(Cl)ccc1NC(=O)C1CCN(S(=O)(=O)c2ccc3[nH]c(=O)ccc3c2)CC1 | -3% | nt | nt | nt | nt | nt
Cc1ccc(C(=O)Nc2ccc3nccnc3c2)cc1 | 0.95µM* | 0.45µM* | ? | 3.2µM* | 0.89µM* | -13%
COC(=O)CCC(=O)c1oc2ccc(Br)cc2c1N | 7.6µM* | 19% | ? | 11% | 21% | 0%
COc1ccc(S(=O)(=O)NCCSc2nnnn2-c2ccccc2)cc1OC | -7% | nt | nt | 8% | nt | nt
C=C(C(=O)C(C)(C)O)C(O)c1ccc([N+](=O)[O-])cc1 (configuration not stated) | nt | nt | nt | -4% | nt | -2%
CCCCOc1ccc(C(=O)Nc2nc3c(s2)CC(C)CC3)cc1 (configuration not stated) | -13% | nt | nt | nt | nt | nt
COc1ccccc1NC(=O)Nc1ccc2c(c1)nc(C)n2C | 1.5µM* | 0.56µM* | ? | 13µM* | 0.63µM* | ?
Cc1ccccc1NC(=O)c1ccc(-c2ccc(Cl)cc2Cl)o1 | 8.5µM* | 19% | 7% | 0% | 9% | 0%
CCOC(=O)c1sc(-c2ccc(F)cc2)cc1N | 9.5µM* | 2.5µM* | 14µM* | ? | ? | -3%
CC(C)CCNC(=O)NC(=O)CSc1nnc(-c2ccccc2Br)o1 | -12% | 7% | 0% | -16% | -3% | -3%
Cc1cc(NC(=O)c2cc3ccccc3o2)cc(C)c1OCC(=O)N1CCOCC1 | 12µM* | -4% | -16% | -4% | 8% | -3%

Compound activity as filed in PubChem BioAssay.
